Here are results for 5 compounds from PubChem BioAssay.

Activity calls are given as the source filed them. Unless noted, the rule behind the calls is not given here.

The nature of experiment [1]: compounds binding Alexa647 anti-His antibody – biochemical, small-molecule microarray, 635 nm fluorescence, artefact control for SMM control protein annotation, primary screen (AID 1128).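 Note: score merges feature fluorescence with signal-to-noise for each printed compound spot.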 The conditions noted are these: higher = more signal.
The test system of experiment [2] is Human papillomavirus type 1a E7 protein (residues 1-88). The experiment in a line: HPV1a E7 small-molecule binders, primary screen, biochemical, small-molecule microarray, residues 1-88, 635 nm (AID 1129). The conditions noted are these: small-molecule microarray binding, fluorescence 635 nm; higher = more signal.
Experiment [3] has as its target Focal adhesion kinase 1 (Homo sapiens) (UniProt Q05397). The experiment is described as follows: PTK2 protein binding on printed compound slides – biochemical, small-molecule microarray, 635/667 nm fluorescence, BSA, DTT, primary screen (AID 1130).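 Note: composite of spot emission at 667 nm and signal to noise over triplicate slides.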 To be noted: 635 nm fluorescence, higher = more signal.
The subject of experiment [4] is Fibrinogen (Alexa647-labelled). The experiment in a line: Alexa647-fibrinogen binding to printed small molecules – biochemical, small-molecule microarray, 635/667 nm fluorescence, artefact control for SMM control-protein annotation, profiling panel (AID 1131).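 Note: z-score merges 667 nm fluorescence with per-spot signal-to-noise over triplicate slides.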 The conditions noted are these: fibrinogen-A647 binding fluorescence, higher = more signal.
Experiment [5] addresses Follistatin (Homo sapiens) (UniProt P19883). The experiment in a line: FST protein binding to printed compounds – biochemical, small-molecule microarray, 635/667 nm fluorescence, primary screen (AID 1132). The conditions noted are these: 635 nm fluorescence, higher = more signal.
The target of experiment [6] is Fibroblast growth factor 2 (Homo sapiens) (UniProt P09038). The experiment is described as follows: basic fibroblast growth factor binding to printed compounds – biochemical, small-molecule microarray, 635/667 nm fluorescence, primary screen (AID 1133). The conditions noted are these: FGF2, fluorescence 635/667, higher = more signal.
Fibroblast growth factor 2 (Homo sapiens), sequence (P09038 whole entry, looked up): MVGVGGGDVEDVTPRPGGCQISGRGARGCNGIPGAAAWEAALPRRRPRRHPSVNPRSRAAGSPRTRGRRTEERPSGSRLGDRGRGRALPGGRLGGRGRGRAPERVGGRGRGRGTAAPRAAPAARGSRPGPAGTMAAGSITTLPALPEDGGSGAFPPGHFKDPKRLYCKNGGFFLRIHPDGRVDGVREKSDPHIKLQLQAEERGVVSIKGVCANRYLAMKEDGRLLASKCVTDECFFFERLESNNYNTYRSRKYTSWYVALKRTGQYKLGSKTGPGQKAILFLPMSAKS
Experiment [7] can be described thus: JC-1 mitochondrial potential readout, lung cancer cells – cell-based, A549, JC-1 fluorescence, basal, 24 h, 100 nL, profiling panel (AID 1138).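 Note: A549 lung adenocarcinoma cells under basal conditions with no added stimulus; test concentration not given here.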 To be noted: higher = more signal.
For a further experiment, the system named is Lefty1. The experiment in a line: Lefty1 protein binding to printed compounds – biochemical, small-molecule microarray, 635/667 nm fluorescence, primary screen (AID 1139). To be noted: fluorescence 635/667, higher = more signal.
For experiment [8], the system named is wheat germ agglutinin (Triticum aestivum), Alexa647-labelled. The experiment in a line: Alexa647-WGA lectin binding to printed small molecules – biochemical, small-molecule microarray, 635/667 nm fluorescence, artefact control for SMM control-protein annotation, profiling panel (AID 1140).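 Note: score merges 667 nm feature emission with signal to noise over triplicate slides.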 The conditions noted are these: WGA-A647 binding, 635 nm fluorescence, higher = more signal.

In experiment [9] the target is Luciferin 4-monooxygenase (Photinus pyralis) (UniProt P08659). The experiment in a line: inhibition of purified Photinus pyralis luciferase – biochemical, luminescence, purified enzyme, 2006 set, primary screen (AID 1141).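 Note: cell-free assay with purified firefly luciferase at 100 ng per well in PBS; test concentration not given here.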 To be noted: purified firefly luciferase, SteadyGlo luminescence, 30 min; higher = more signal, called active from +8 up or from −8 down.
Luciferin 4-monooxygenase (Photinus pyralis), sequence (P08659 whole entry, looked up): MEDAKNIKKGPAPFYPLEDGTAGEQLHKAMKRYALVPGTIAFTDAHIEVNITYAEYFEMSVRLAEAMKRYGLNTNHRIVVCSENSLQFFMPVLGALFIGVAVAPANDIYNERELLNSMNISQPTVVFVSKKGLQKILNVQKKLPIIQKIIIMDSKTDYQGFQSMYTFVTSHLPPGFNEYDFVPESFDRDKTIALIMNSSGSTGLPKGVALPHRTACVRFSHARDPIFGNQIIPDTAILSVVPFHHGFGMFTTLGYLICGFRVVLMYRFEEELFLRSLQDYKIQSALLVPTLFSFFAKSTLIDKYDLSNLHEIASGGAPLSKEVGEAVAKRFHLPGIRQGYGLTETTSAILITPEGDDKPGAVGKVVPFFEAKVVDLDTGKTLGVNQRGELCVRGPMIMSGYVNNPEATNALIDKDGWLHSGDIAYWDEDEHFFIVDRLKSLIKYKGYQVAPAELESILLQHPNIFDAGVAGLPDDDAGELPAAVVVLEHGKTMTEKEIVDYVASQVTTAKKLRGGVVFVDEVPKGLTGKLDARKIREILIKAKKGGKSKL
Experiment [10] concerns Wnt5a (protein binding on small-molecule microarray). The experiment is described as follows: small molecules binding Wnt5a protein – biophysical, small-molecule microarray, 635/667 nm fluorescence, primary screen (AID 1142).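 Note: fluorescence read at 667 nm with signal to noise per printed feature.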 The conditions noted are these: 635 nm fluorescence, higher = more signal.
Experiment [11] is described as follows: ATP-based viability of Huh7 replicon cells – cell-based, CellTiter-Glo luminescence, basal, 48 h, cytotoxicity control for HCV replication inhibitor project, primary screen (AID 1143).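 Note: Huh7 hepatoma cells carrying a hepatitis C replication reporter with no stimulus; test concentration not given here.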 To be noted: higher = more signal, called active from +8 up or from −8 down. Background: In antiviral work, replicon cells carry a viral genome segment that copies itself.
Experiment [12] in a line: Pseudomonas biofilm growth suppression – PAO1 strain, BacTiter-Glo luminescence, LB-PBS, primary screen (AID 1144). The conditions noted are these: P. aeruginosa PAO1 biofilm, 12 h, higher = more signal.
Experiment [13] in a line: basal CRE-LacZ reporter activity in PC12 – cell-based, unstimulated, primary screen (AID 1145). To be noted: no forskolin, luminescence, 4.5 h, higher = more signal, called active from +8 up or from −8 down.
Experiment [14] can be described thus: forskolin-driven CRE-LacZ activity in PC12 – cell-based, CRE-LacZ reporter, forskolin-stimulated, primary screen (AID 1146).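 Note: PC12 cells with 6xCRE LacZ reporter stimulated by forskolin 10 µM; beta-galactosidase reporter signal reflecting CREB driven transcription.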 To be noted: luminescence, 4.5 h, higher = more signal, called active from +8 up or from −8 down.
In experiment [15] the target is Streptavidin (Streptomyces avidinii) (UniProt P22629). The experiment is described as follows: compounds binding control protein streptavidin – biophysical, small-molecule microarray, 635/667 nm fluorescence, artefact control for SMM compound annotation, primary screen (AID 1147).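 Note: signal reflects streptavidin binding to arrayed compounds as a control protein.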 To be noted: higher = more signal.
Streptavidin (Streptomyces avidinii), sequence (P22629 whole entry, looked up): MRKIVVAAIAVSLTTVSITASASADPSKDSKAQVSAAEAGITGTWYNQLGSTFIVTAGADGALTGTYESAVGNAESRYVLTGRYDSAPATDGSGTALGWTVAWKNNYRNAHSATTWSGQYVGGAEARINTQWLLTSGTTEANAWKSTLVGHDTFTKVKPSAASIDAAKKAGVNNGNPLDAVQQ
Experiment [16] in a line: probe aInhba binding on compound microarray – biochemical, small-molecule microarray, 635/667 nm fluorescence, primary screen (AID 1148).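 Note: score merges 667nm spot fluorescence with signal-to-noise for antibody binding to printed compounds.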 To be noted: higher = more signal.
The target of experiment [17] is Torsin-1A (Homo sapiens) (UniProt O14656). The experiment in a line: TOR1A wild-type binding on microarray – cell lysate, small-molecule microarray, lysate, 635/667 nm, primary screen (AID 1149). To be noted: COS7 hTOR1A-WT lysate, 635 nm fluorescence, higher = more signal.
Torsin-1A (Homo sapiens), sequence (O14656 whole entry, looked up): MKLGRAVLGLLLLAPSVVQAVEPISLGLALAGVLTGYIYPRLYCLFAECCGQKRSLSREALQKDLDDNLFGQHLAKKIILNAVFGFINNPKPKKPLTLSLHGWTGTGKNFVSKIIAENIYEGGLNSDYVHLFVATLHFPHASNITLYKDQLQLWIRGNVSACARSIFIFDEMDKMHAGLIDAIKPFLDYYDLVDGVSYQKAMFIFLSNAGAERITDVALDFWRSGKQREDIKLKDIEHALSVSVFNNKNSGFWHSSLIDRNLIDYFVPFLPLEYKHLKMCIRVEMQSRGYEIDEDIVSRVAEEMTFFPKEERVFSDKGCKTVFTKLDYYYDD
The target is the same in experiment [18]. The experiment is described as follows: torsin A mutant lysate binding on microarrays – cell lysate, small-molecule microarray, COS7 lysate, 635/667 nm fluorescence, primary screen (AID 1150).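 Note: score pools 667 nm emission and signal to noise measuring lysate protein binding.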 The conditions noted are these: COS7 hTOR1A mutant lysate, 635 nm fluorescence, higher = more signal.
For experiment [19], the system named is Sonic hedgehog protein (Shh). The experiment is described as follows: Sonic hedgehog microarray binding compounds – biochemical, small-molecule microarray, 635/667 nm fluorescence, primary screen (AID 1151).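 Note: Shh protein binding to compounds spotted on small-molecule microarray slides; score combines spot fluorescence intensity with signal-to-noise across triplicate slides.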 The conditions noted are these: 635 nm fluorescence, higher = more signal.

Focal adhesion kinase 1 (Homo sapiens), sequence (Q05397 whole entry, looked up): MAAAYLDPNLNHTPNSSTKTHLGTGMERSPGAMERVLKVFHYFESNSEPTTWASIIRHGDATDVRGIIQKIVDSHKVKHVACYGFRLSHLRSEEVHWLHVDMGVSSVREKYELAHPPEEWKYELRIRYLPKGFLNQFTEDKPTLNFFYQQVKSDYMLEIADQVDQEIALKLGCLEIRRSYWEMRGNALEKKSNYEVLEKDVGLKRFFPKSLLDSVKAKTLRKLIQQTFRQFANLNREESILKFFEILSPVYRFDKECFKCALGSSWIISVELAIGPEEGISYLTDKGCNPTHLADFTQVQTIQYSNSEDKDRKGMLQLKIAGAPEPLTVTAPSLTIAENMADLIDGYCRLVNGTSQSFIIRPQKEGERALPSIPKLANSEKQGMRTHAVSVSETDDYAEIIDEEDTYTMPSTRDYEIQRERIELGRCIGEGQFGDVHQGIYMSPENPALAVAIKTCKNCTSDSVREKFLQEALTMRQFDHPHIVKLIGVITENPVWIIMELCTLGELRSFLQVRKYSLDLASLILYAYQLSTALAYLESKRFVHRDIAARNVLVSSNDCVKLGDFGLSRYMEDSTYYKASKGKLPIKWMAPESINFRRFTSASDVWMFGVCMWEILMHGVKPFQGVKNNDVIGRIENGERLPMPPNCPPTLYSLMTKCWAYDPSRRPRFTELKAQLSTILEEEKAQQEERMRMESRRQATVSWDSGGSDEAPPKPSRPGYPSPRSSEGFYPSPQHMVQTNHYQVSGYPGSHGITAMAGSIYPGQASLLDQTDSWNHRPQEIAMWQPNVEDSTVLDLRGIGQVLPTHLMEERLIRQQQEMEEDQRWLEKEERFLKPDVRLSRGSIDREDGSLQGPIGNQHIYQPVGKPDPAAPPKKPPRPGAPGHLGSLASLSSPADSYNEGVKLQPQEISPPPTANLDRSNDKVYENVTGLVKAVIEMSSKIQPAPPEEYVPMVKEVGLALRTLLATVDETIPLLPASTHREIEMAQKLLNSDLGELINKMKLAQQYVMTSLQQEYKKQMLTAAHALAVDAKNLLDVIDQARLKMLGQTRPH
Follistatin (Homo sapiens), sequence (P19883 whole entry, looked up): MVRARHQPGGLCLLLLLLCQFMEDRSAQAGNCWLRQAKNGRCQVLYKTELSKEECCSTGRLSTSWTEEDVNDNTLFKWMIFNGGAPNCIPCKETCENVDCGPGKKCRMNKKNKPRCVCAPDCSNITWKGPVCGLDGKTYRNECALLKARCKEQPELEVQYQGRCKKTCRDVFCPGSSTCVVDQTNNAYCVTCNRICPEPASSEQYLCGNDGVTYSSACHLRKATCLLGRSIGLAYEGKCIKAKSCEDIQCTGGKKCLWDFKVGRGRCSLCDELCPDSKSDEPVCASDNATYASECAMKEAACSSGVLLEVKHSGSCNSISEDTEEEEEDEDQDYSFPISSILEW

With `C=CC[C@]12N=C(c3ccc(OCCCO)cc3)O[C@H]1c1ccccc1N(C)C2=O`, the composite z-score was determined as 2.7 in [1]; 1.2 in [2]; 1.37 in experiment [3]; 0.325 in [4]; 1.46 in experiment [5]; 0.837 in experiment [6]. Further, the composite z-score in the experiment with Lefty1 was 0.501; in [8], 0.675; in experiment [10], 0.305; in experiment [15] it was -0.283; in [16] it was 0.435; in the experiment with Torsin-1A (Homo sapiens) [17] it was -0.0323. The results for the composite z-score (in the experiment with Torsin-1A (Homo sapiens) [18]; in [19]) were 0.468 and 1.28, respectively. In addition, the z-score in experiment [7] is -0.829; in experiment [9], -7.68 (inactive); in [11], -4.59 (inactive); in experiment [12] it was -1.2 (inactive); in experiment [13] it was 0.549 (inactive); in experiment [14], -1.18 (inactive).
`C=CCC(OC(C)=O)[C@@H]1[C@@H](N(Cc2cc3ccccc3o2)C(=O)c2ccc(C)cc2)c2cc(OCCCO)ccc2N1C(=O)Cc1ccc2ccccc2c1` (stereo not given in full): the composite z-score in [1] was -0.631; in [2], -0.627; in experiment [3], 0.105; in [4], -0.638; in experiment [5] it was 0.119; in [6] it was -0.421. Moreover, the composite z-score is -0.281 in the experiment with Lefty1; -0.152 in [8]; -0.109 in experiment [10]; -0.172 in experiment [15]; -0.0523 in [16]; -0.0509 in the experiment with Torsin-1A (Homo sapiens) [17]. Further, the composite z-score in the experiment with Torsin-1A (Homo sapiens) [18] is -0.0619; in experiment [19] it was 0.0781. The z-score was 1.91 in experiment [7]; -1.72 (inactive) in experiment [9]; 0.218 (inactive) in [11]; -0.956 (inactive) in experiment [12]; 2.37 (inactive) in [13]; -0.072 (inactive) in experiment [14].
Consider `COc1ccc([Si](C)(C)[C@@H]2[C@@H](CCO)O[C@]3(C(=O)N(Cc4cccc(N5C(=O)c6cccc7cccc5c67)c4)c4ccccc43)[C@H]2C)cc1`, for which the composite z-score was 1.06 in [1]; 0.848 in experiment [2]; -0.123 in [3]; 0.136 in experiment [4]; 0.004 in [5]; -0.0148 in experiment [6]. The composite z-score in the experiment on Lefty1 was 0.626; in experiment [8], 0.0034; in experiment [10], -0.101; in experiment [15] it was -0.138; in [16] it was -0.128; with Torsin-1A (Homo sapiens) [17], -0.516. For the same compound, the composite z-score in the experiment with Torsin-1A (Homo sapiens) [18] was -0.252; in experiment [19] it was 0.552. Besides, the z-score in [7] was -0.43; in experiment [9] it was -0.508 (inactive); in experiment [11], -5.93 (inactive); in experiment [12], 0.568 (inactive); in experiment [13], 7.33 (inactive); in experiment [14], -0.24 (inactive).
Consider `CC(C)C(=C=CC[C@@H](O)c1ccccc1OCCO)C[C@@H](O)COCc1ccccc1`, for which the composite z-score is -0.0424 in experiment [1]; 0.42 in experiment [2]; -0.0011 in experiment [3]; 0.807 in experiment [4]; 1.28 in experiment [5]; 1.45 in experiment [6]. In addition, the composite z-score with Lefty1 was 0.435; in experiment [8], 0.288; in experiment [10], 0.679; in [15], 0.235; in experiment [16] it was 0.15; with Torsin-1A (Homo sapiens) [17], 0.636. Besides, the composite z-score with Torsin-1A (Homo sapiens) [18] was 1.1; in [19] it was 1.98. The z-score was 1.88 in experiment [7]; -2.5 (inactive) in experiment [9]; -5.62 (inactive) in [11]; 0.173 (inactive) in [12]; 18.5 (active) in experiment [13]; -0.762 (inactive) in experiment [14].
For the compound `C=C[C@@H](COC(C)=O)NS(=O)(=O)c1ccc(Br)cc1`, the composite z-score in [1] was determined as 0.188; in [2], 0.374; in experiment [3], 0.0776; in experiment [4], 0.156; in [5] it was 0.635; in experiment [6], 0.617. Moreover, the composite z-score was 0.283 in the experiment with Lefty1; 0.428 in experiment [8]; -0.0143 in [10]; 0.0981 in experiment [15]; -0.0589 in experiment [16]; 0.825 with Torsin-1A (Homo sapiens) [17]. For the same compound, the composite z-score in the experiment with Torsin-1A (Homo sapiens) [18] was 0.357; in experiment [19], -0.0658. Moreover, the z-score in experiment [7] is -0.367; in [9] it was -0.823 (inactive); in [11], -2.37 (inactive); in experiment [12] it was -0.446 (inactive); in [13] it was 0.904 (inactive); in experiment [14], 0.344 (inactive).
